Shown are actives, neighbours in structure and some others; about 1.7% of the full set was active somewhere.
RXFP1 ag = agonists of human relaxin receptor RXFP1; 0.3% of 370,000 active; HEK293T-RXFP1 cAMP TR-FRET, 30 min; response scale: percent of porcine relaxin response, buffer zero; AID 2676; Potency, µM (highest dose often 57.5 µM), without a hit: at the highest dose activation, hits mostly activators; Q9HBX9; active = well fitted activation curve with a large enough effect; inconclusive = small, poorly fitted or top-dose-only effect; note: potency is the fitted concentration of half-maximal effect; nearly all actives have a fitted effect of over 60% in size
Target sequence (Q9HBX9 whole entry, looked up): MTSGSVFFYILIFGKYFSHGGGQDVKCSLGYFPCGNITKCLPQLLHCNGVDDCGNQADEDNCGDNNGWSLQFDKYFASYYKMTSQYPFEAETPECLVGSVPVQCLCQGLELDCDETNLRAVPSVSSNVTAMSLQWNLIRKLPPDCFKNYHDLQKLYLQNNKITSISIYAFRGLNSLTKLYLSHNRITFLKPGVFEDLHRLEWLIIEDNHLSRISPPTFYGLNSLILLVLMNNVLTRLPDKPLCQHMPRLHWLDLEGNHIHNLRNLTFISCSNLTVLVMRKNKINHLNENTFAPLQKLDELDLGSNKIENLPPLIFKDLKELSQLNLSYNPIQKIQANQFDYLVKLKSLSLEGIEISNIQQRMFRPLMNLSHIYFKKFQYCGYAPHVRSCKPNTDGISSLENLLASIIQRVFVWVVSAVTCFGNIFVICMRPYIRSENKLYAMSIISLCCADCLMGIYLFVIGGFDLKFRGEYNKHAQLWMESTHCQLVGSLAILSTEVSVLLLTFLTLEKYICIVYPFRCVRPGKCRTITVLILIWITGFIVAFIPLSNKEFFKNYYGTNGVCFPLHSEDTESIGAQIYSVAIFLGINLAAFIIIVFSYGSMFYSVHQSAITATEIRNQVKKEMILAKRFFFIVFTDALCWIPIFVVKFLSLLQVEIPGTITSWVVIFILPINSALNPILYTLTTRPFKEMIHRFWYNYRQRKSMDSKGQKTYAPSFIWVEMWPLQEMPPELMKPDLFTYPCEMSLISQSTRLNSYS
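HEK293 cells stably expressing RXFP1, treated 30 min at 37C with compounds plus PDE4 inhibitor Ro 20174; cAMP measured by HTRF TR-FRET. Normalized to buffer and 29 nM porcine relaxin; EC50 by Hill fit.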
RXFP1 antag = antagonists of human relaxin receptor RXFP1; activity change, negative = inhibition, % at 57.5 µM; 0.59% of 350,000 active; AID 1259400; HEK293-RXFP1, relaxin-stimulated cAMP HTRF, 30 min; hits give low values; Q9HBX9;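 active = activity change of -60% or lower, but not beyond a set lower limit; inconclusive = change between -60% and -40%, or beyond the set limit; inactive = change above -40%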
Akt phos inh = Akt phosphorylation inhibition. activity change, % for hits at 50 µM. Neuro2A IGF-stimulated pAkt S473 HTRF, 20 min; hits give low values. AID 651550. 0.32% of 360,000 active; in the data active = activity change below about -80%; inconclusive = mostly about -51% to -80%
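Single-point screen (50 µM final compound) in Neuro2A cells stimulated 20 min with 6 nM IGF at 37 deg C. After lysis, Ser473-phosphorylated Akt read by HTRF (ex 330 nm, em 615/665 nm) as the 665/615 ratio.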
hERG WT inh = inhibitors of human wildtype KCNH2 potassium channel; U2OS, BacMam KCNH2, thallium flux FluxOr; hits give low values; activity change, % at 1.84 µM; 0.37% of 340,000 active;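 active = maximum activity change below -70%; inconclusive = maximum activity change between -70% and -50%; inactive = maximum activity change above -50%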
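U2OS cells were transduced with wild-type KCNH2 virus (2.03 x 10^8 / mL) for 4 h at room temperature, then cultured overnight at 37 C. Thallium flux was read with FluxOr dye. Rate constants were normalized to DMSO controls.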
KCNH2 3.1 block = blocks the human KCNH2 3.1 channel isoform; U2OS KCNH2 3.1, thallium flux FluxOr; hits give low values; activity change, % (tested at about 1.8 µM); 0.95% of 340,000 active; AID 720553;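 active = maximum activity change below -70%; inconclusive = maximum activity change from -70% to -50%; inactive = maximum activity change above -50%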;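 note: thallium influx rate constant from kinetic fluorescence after stimulation buffer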
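Steps: virus added to U2OS suspension (4 h, RT, dark); medium with 10% FBS added, cells plated, 37 C overnight; FluxOr/Red40 loading buffer 45 min RT; stimulation buffer, 2 min kinetic read; rate constant normalized.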
* hit, by the source's call; i = inactive; ? = inconclusive; / = not tested or not shown. % is set by controls: 0 for no effect and ±100 for the full control effect.

SMILES | RXFP1 ag | RXFP1 antag | Akt phos inh | hERG WT inh | KCNH2 3.1 block
COc1cccc(C(=O)Oc2cc(C)[nH]c(=O)c2[N+](=O)[O-])c1OC | 6% | / | i | 21 | 14
CCC(CC)c1nnc(NC(=O)COc2ccc3c(c2)OCO3)s1 | -5% | -24 | i | -3 | 21
CCOc1ccc(/C=C2/SC(=O)NC2=S)cc1 | 1% | / | i | -16 | -94*
CC(C)c1ccc2oc(-c3ccc(Cl)c(NC(=O)Cc4ccccc4)c3)nc2c1 | 9% | -3 | / | / | /
COc1ccc(/C=C(\NC(=O)c2ccc(C)cc2)C(=O)NCCCn2ccnc2)cc1 | 0% | -2 | i | ? | -92*
CN1CCN(S(=O)(=O)c2ccc3c(c2)C(C)(C)C(=O)N3C)CC1 | 5% | -3 | i | -9 | -10
CCOc1cccc(CN2CCCC(N3CCc4ccccc4C3)C2)c1O (stereo not drawn) | 1% | -2 | i | 10 | -19
COc1ccc(C(=O)Nc2nc3ccccc3[nH]2)cc1 | 0% | -78* | i | 9 | 11
O=C(O)CCC(=O)Nc1ccc(C(=O)OCC(=O)c2ccc(Cl)cc2Cl)cc1 | 0% | -67* | i | -3 | 3
CS(=O)(=O)c1ccc(S(=O)CC(=O)OCc2ccccc2)c([N+](=O)[O-])c1 (stereo not drawn) | 1% | -108* | i | 0 | 0
CCN(CC)S(=O)(=O)c1ccc(S(=O)(=O)N2CCCC2)cc1 | -1% | 7 | i | -11 | 11
O=C(CCC1N=C2c3ccccc3N=C(SCc3ccc(F)cc3)N2C1=O)NCc1cccs1 (stereo not drawn) | 8% | -13 | / | / | /
Fc1c(F)c(F)c(NC2=NCCCCC2)c(F)c1F | -1% | 10 | i | -2 | -3
CCN(Cc1ccc(OC)c(COC)c1)CC1CCCN(CCc2cccc(F)c2)C1 (stereo not drawn) | -1% | -8 | i | 50 | -72*
CCOc1ccc(NC(=O)CN(c2ccc(C)cc2)S(=O)(=O)c2c(C)nn(C)c2C)cc1 | 3% | -6 | / | 20 | 27
COc1ccc(/C=N/NC(=O)c2ccc(C)cc2)cc1CN1CCN(c2ccc(F)cc2)CC1 | 1% | 2 | i | -72* | -108*
S=c1[nH]nc(C2CC2)n1Cc1ccco1 | -3% | -10 | i | -323* | 7
CCCn1ncc(CN2CCC(C(=O)Nc3cccc(-c4cccc(F)c4)c3)CC2)c1C | 0% | -13 | i | ? | -85*
Cc1ccc(NC(=O)c2ccc3c(c2)N(CC(=O)N2CCCCC2)C(=O)C(C)(C)O3)cc1 | 0% | -22 | -121%* | 11 | -12
O=C(NCc1ccncc1)/C(=C\c1ccc(F)cc1)NC(=O)c1ccccc1 | 4% | 5 | i | -5 | ?
O=C(COC(=O)c1ccc(Br)cc1)Nc1cccnc1Cl | 1% | 7 | i | 5 | 6
COc1ccc(N=C2NC(=O)/C(=C\C=C\c3ccco3)S2)cc1 | 5% | ? | i | -8 | -17
COc1ccc(CCNC(=O)CSc2nnc(C(C)N(C)C)n2Cc2ccccc2)cc1OC (stereo not drawn) | 2% | -14 | i | -30 | -71*
CC(=O)Nc1ccc2ccc3cccc4ccc1c2c34 | 0% | -11 | i | 3 | 0
CCN(CC)c1ccc(N=Cc2ccc([N+](=O)[O-])o2)cc1 | -5% | -67* | i | -3 | 3
SMILES | RXFP1 ag | RXFP1 antag | Akt phos inh | hERG WT inh | KCNH2 3.1 block
C=CCn1c(SCC(=O)Nc2sccc2C(N)=O)nc2ccc(Cl)cc2c1=O | 0% | 6 | i | 2 | -8
COc1cc(NC(=O)c2ccc(Cl)cc2)c2ncccc2c1 | 15% | -4 | i | -3 | 14
CCN(CC)CCN(C(=O)/C=C/c1cccs1)c1nc2ccc(F)cc2s1 | 1% | -27 | / | -22 | -28
OCCN1CCN(C2Cc3cc(Cl)ccc3Sc3ccc(Cl)cc32)CC1 (stereo not drawn) (tested in a mixture with another compound) | 1% | ? | i | 5 | -20
CCOC(=O)N1CCN(c2ncnc3c2oc2nc(C)c4c(c23)CC(C)(C)OC4)CC1 | 2% | / | / | / | /
Clc1ccc(Cl)c(OCCCCNCc2ccccc2)c1 | 3% | -1 | i | 1 | -93*
O=C(Nc1cccc(-c2cccc(Cl)c2)c1)C1CCN(Cc2ccccn2)CC1 | 0% | -12 | i | ? | -72*
COc1cc(/C=C2/CCCC(C(=O)C(F)(F)F)=C2O)ccc1O | -4% | -3 | i | -3 | 2
CC(C)CCn1c(SCc2cccc(F)c2)nc2ccsc2c1=O | 4% | -76* | / | / | /
O=C(/C=C/c1ccccc1)N1CCN(C(=O)c2ccco2)CC1 | 0% | 7 | i | 1 | -96*
O=C1CCCC2=C1C(c1ccc(Cl)cc1)N1C(=O)CCSC1=N2 (stereo not drawn) | 0% | -6 | i | -10 | 11
CCCCNCC(O)(c1ccc(Cl)cc1)c1ccc(Cl)cc1 | 4% | -30 | i | 14 | -23
CC1=CC(C)(C)N(C(=O)CSc2ncn[nH]2)c2ccccc21 | 3% | 23 | i | -9 | -78*
CC[C@H](C)[C@H](NC(=O)[C@H](Cc1ccc(O)cc1)NC(=O)[C@@H](N)C(C)C)C(=O)N[C@@H](Cc1cnc[nH]1)C(=O)N1CCC[C@H]1C(=O)N[C@@H](Cc1ccccc1)C(=O)O | -2% | / | i | -8 | -6
OC(COC(c1ccccc1)c1ccccc1)CN1CCN(c2cccc(Cl)c2)CC1 (stereo not drawn) | -3% | -26 | i | -1 | -50
Cc1cccc(N2CCN(CC(O)COc3ccc(Cl)cc3)CC2)c1 (stereo not drawn) | 1% | -9 | i | 4 | -79*
CCCC[C@]12Cc3cc(C#N)ccc3C(O1)c1c(cc(C)n(Cc3ccccc3)c1=O)O2 | 3.2µM* | / | / | / | /
CCC(C)(C)n1nnnc1C(c1ccc(OC)c(OC)c1)N1CCN(c2ccc(F)cc2)CC1 (stereo not drawn) | -1% | -10 | i | 13 | 2
CN(NC(=O)Nc1ccc(Cl)cc1)c1c(Cl)c(Cl)nn1C | 2% | -4 | i | -10 | 24
C/C=C\C=C\C(=O)Nc1cccc(C2=NOC3(C2)C[C@H](C(N)=O)N(C(=O)c2ccccc2C(=O)c2ccccc2)C3)c1 (stereo partly drawn) | -4% | / | i | 5 | -13
CC(C)(C)c1ccc(C(=O)NCCCN2CCN(CCCNC(=O)c3ccc(C(C)(C)C)cc3)CC2)cc1 | -1% | ? | i | -6 | -114*
CCc1ccc(OCC(=O)Nc2ccc(-c3nc4ccccc4o3)c(O)c2)cc1 | 30% | -8 | -102%* | -1 | 4
CCCCNc1c(-c2cccc(-c3cc(C(C)=O)cs3)c2)nc2cc(C)ccn12 | -1% | / | i | -19 | -71*
Cc1nn(C(C)C)c(C)c1CN1CCC(C(=O)Nc2cccc(-c3cccc(F)c3)c2)CC1 | 0% | -82* | i | -11 | ?

Screening data from PubChem.
